# Compounds with a hit are over-represented: about 2.2% of the library has one in this group of screens.
# FUS yeast rescue: FUS proteinopathy suppression in yeast; 390,000 tested, 0.24% active; S. cerevisiae FUS-expressing, growth rescue, OD600, 24 h; Potency, µM (top dose mostly 76.6 µM), most hits filed as activators;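 also: plate controls were DMSO vehicle for no effect and reference control for full effect; nearly all actives have a fitted effect of over 55% in size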
#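 Cultures pregrown in 2.5% raffinose medium are shifted to minimal medium containing 2% galactose to express toxic FUS. Compounds are tested at several concentrations. After 24hr at 30C, growth is quantified at 600 nm absorbance.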
# Mito fusion act: mitochondrial division inhibition or fusion activation | S. cerevisiae fusion-defective mutant growth rescue, CellTiterGlo 48 h | Potency, µM (doses to about 46.1 µM), for inactives: at the top dose growth rescue (activation), actives largely listed as activators | 320,000 tested, 0.23% active; also: % of control where 0% means no effect; nearly all actives have a fitted effect of over 45% in size
#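 Yeast fusion mutant, YPEG (non-fermentable carbon), compound, 48 h at 37C non-permissive; CellTiterGlo added, 10 min RT, luminescence read. Rescued growth = division inhibition.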
# Abeta yeast res: A-beta toxicity reversal in yeast | AID 1347071 | Potency, µM (top dose mostly 46.1 µM), hits mostly activators | yeast expressing A-beta42, growth rescue, OD600, 48 h; response scale: 0% DMSO, 100% iron-clioquinol control | 410,000 tested, 0.063% active; also: nearly all actives have a fitted effect of over 55% in size
#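 Yeast growth medium received pinned compounds, then yeast cells expressing toxic A-beta were added; plates incubated at 30 C for 48 hr. Growth read as absorbance at 600 nm, normalized to DMSO and equimolar FeCl3 plus clioquinol controls.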
# aSyn yeast inh: inhibitors of alpha-synuclein toxicity in yeast; 370,000 tested, 0.14% active; Potency, µM (series often up to 46.1 µM), for inactives: at the highest dose growth rescue (activation), actives largely listed as activators; Yeast expressing alpha-synuclein, growth rescue, BacTiter-Glo, 24 h; also: % of control where 0% means no effect; nearly all actives have a fitted effect of over 65% in size
#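 Screening used galactose-induced yeast with toxic alpha-synuclein levels, exposed to compound for 24 hr at 30 deg C. Cell growth, read with BacTiter-Glo luminescence, gave the measured signal.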
# TDP43 rescue: TDP-43 toxicity inhibition in yeast. 410,000 tested, 1.8% active. AID 652104. Potency, µM (series often up to 46.1 µM), inactives show top-dose growth rescue (activation), most hits filed as activators. TDP-43 expressing yeast growth rescue, BacTiter-Glo, 24 h; also: % of control where 0% means no effect; nearly all actives have a fitted effect of over 50% in size
#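 In this qHTS, compounds that restore growth of yeast expressing TDP-43 appear as activators. Cells (OD600=0.02, galactose medium, raffinose-pregrown) are incubated with compound 24 hr at 30 deg C and growth is quantified by BacTiter-Glo.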
# An asterisk follows results filed as active; i = inactive; ? = inconclusive; · = not tested or not shown; [ ] = another dose, or the depositor's remark. Calls follow the shape of the dose curve; as a rule, active = well fitted curve in the direction sought with a large enough effect; inconclusive = small, poorly fitted or top-dose-only effect, or another doubt; inactive = no such curve, though single readings can be large; an effect the other way counts as inactive or inconclusive. Potency is read from the fitted curve at half-maximal effect.
SMILES,FUS yeast rescue,Mito fusion act,Abeta yeast res,aSyn yeast inh,TDP43 rescue
CC(=O)n1nc(-c2ccccc2)cc1-c1ccccc1,i,·,i,17%,13µM*
Cc1ccc(CNC(=O)c2ccc(CS(=O)(=O)Cc3ccc(F)cc3)o2)cc1,i,·,i,·,5%
Cc1ccc(C(=O)N2CCN(c3cccc(C)c3C)CC2)o1,i,11%,i,5%,13µM*
CCN(CC)CCCn1c(C)cc2c(c1=O)C(c1ccccc1)C(C#N)=C(N)O2 (configuration not stated),i,11µM*,i,-6%,-28%
O=CN1Cc2ccccc2-c2ccccc2C1,i,1%,i,18%,13µM*
Cc1ccc(Nc2c(-c3ccc(C)o3)nc3ccccn23)cc1,·,·,·,-23%,·
COc1cc(OC)c(C(=O)O/N=C(\N)c2cccc(C)c2)cc1OC,i,16%,i,-54%,?
S=c1[nH]nc(C2CCCCC2)n1/N=C/c1ccccc1,i,-15%,?,-8%,?
COc1ccc([C@H]2CC(=O)C=C(c3cccc(OC)c3)C2)cc1,i,23%,i,0%,11µM*
O=C(CNc1ccccc1-c1ccccc1)NCc1ccccc1,·,?,i,6%,20µM*
CCCC(C(=O)c1ccccc1)n1cncn1 (configuration not stated),i,3%,i,-1%,-15%
COc1ccc(C(=O)/C=C2/C(=O)Nc3ccccc32)cc1,i,-20%,i,-53%,2.8µM*
CC(C)CN1C(=O)CSCC1(C)C(=O)NCc1ccccc1 (configuration not stated),i,·,i,3%,5%
CCOc1ccc(NC(=S)NCCCn2ccnc2)cc1,·,-6%,i,7%,0%
CCn1c(SCc2cccc(F)c2)nc2c(c1=O)SCC2,i,?,i,9%,0%
O=C1CS(=O)(=O)C2(C(=O)N(Cc3ccccc3)c3ccccc32)N1c1ccc(F)c(Cl)c1 (configuration not stated),i,·,i,12%,20µM*
Oc1ccc(Br)cc1C1C=C(c2ccc3c(c2)OCO3)NC(c2ccc(F)c(Br)c2)N1 (configuration not stated),·,·,·,-9%,·
COc1ccc(OC)c(NCc2cccn2-c2nnc(N3CCC(C)CC3)s2)c1,i,·,i,0%,?
S=C(NCc1ccccn1)Nc1ccc(Cl)cc1Cl,i,-8%,i,-16%,11µM*
O=C1CC(c2nc3ccccc3n2Cc2c(F)cccc2Cl)CN1c1cccc(C(F)(F)F)c1 (configuration not stated),i,·,i,·,25µM*
COc1ccccc1-c1cccc(-c2nc(C(=O)N3CCCCC3)cc3c2[C@@H](CCO)N(S(=O)C(C)(C)C)C3)c1 (some centres not stated),i,·,i,-3%,18%
Cc1cc(C)c(S(=O)(=O)NCCn2c(C)cc3ccccc32)c(C)c1,?,11%,7.9µM*,?,35µM*
O=C(NCc1ccccc1)c1ccc2oc(=O)n(Cc3ccccc3)c2c1,i,·,i,·,22µM*
CSc1cccc(N2CC(C(=O)Nc3cccc(S(=O)(=O)N4CCCC4)c3)CC2=O)c1 (configuration not stated),i,-1%,i,6%,-4%
CC(C)C[C@H]1COCCS(=O)(=O)N1Cc1cccc(C(F)(F)F)c1,i,·,i,0%,14µM*
SMILES,FUS yeast rescue,Mito fusion act,Abeta yeast res,aSyn yeast inh,TDP43 rescue
CCN(CC)c1cc(C)nc2nc(-c3ccc(C)cc3)nn12,i,·,i,·,20µM*
O=C(Nc1ccccc1)O[C@@H]1C[C@H]2CCC(=O)N3CC[C@@H](C1)[C@@H]23,·,-3%,·,·,·
Nc1c(C(=O)NCc2ccco2)nnn1CC(=O)Nc1ccccc1,40µM*,2%,i,-7%,-3%
CCOc1cc(OCC)cc(C(=O)N2CCC[C@H]2C(=O)N2CCC[C@H]2C(=O)NCc2cccc(OC)c2)c1,i,·,i,-10%,22%
COCc1cc(=O)[nH]c(SCCS(=O)(=O)c2ccc(Cl)cc2Cl)n1,i,-1%,i,-15%,6.3µM*
COCCn1c(SCC(=O)NCC2CCCO2)nc2c(c1=O)SC(C)C2 (configuration not stated),i,-1%,i,-2%,14%
COC(=O)[C@]12C[C@H](CC(=O)NCc3ccccc3)C(=O)N(Cc3ccc(Cl)cc3Cl)C1=C[C@H](C1CCCC1)O[C@@H]2C,i,·,·,·,·
CCOC(=O)C1CCCCN1C(=O)CCc1c(C)nc2cc(-c3ccccc3)nn2c1C (configuration not stated),i,8%,i,3%,?
COc1ccc(CCNC(=O)c2ccc3c(c2)N(Cc2ccccc2F)C(=O)c2ccccc2S3(=O)=O)cc1OC,20µM*,·,i,·,-19%
COC(=O)C1=C(C)NC(=O)CC1c1cccc(OC)c1OC (configuration not stated),i,-4%,i,1%,-25%
N#Cc1ccccc1NC(=O)COC(=O)c1cccs1,i,·,i,-7%,10µM*
CCOC(=O)NC(=O)CSc1nc(C)cc(C)c1C#N,i,-5%,i,2%,16µM*
O=C(COC(=O)c1ccccc1)Nc1ccccc1Br,i,-1%,i,0%,1%
COc1ccc(NC(=O)c2cccc(Oc3ccccc3)c2)cn1,i,8%,i,10%,11µM*
COc1nnc(-c2ccc(N3CCCCC3)c(NC(=O)C3CCCCC3)c2)c2ccccc12,·,4%,i,0%,-22%
COc1ccc(S(=O)(=O)NCc2ccc3c(c2)OCO3)cc1C,i,3%,i,3%,?
COc1cc(C=O)ccc1OCc1ccccc1Br,·,22%,i,-19%,11µM*
Cc1ccc(C(=O)CC2(O)C(=O)N(CCc3ccccc3)c3ccc(Cl)cc32)cc1 (configuration not stated),?,·,i,·,?
CC(=O)c1cccc(NC(=O)C2Cc3c(-c4ccc(Cl)cc4)ccnc3O2)c1 (configuration not stated),40µM*,·,i,?,?
CC(C)NC(=S)N/N=C/c1ccc(C(C)(C)C)cc1,i,-1%,5.6µM*,-6%,0%
Cc1ccc(NC(=O)COC(=O)c2cc(Cl)ccc2[N+](=O)[O-])c(C)c1,·,-6%,i,1%,7%
CC(C)(C)c1ccc(-n2ncc3c2CCCC3NC(=O)CN2CCCCC2=O)cc1 (configuration not stated),i,4.5µM*,i,3%,-19%
O=C(Cc1ccc2c(c1)OCO2)N1CCC(n2nc(-c3ccccc3)oc2=O)CC1,i,·,·,·,·
O=C(NCCNc1ccc([N+](=O)[O-])cc1C(F)(F)F)c1ccccc1,·,13%,i,12%,22µM*
CCOc1ccc(-c2nnc(SCC(=O)c3ccccc3)n2-c2ccccc2)cc1,i,·,i,·,-8%

# Screening results as filed in PubChem.
